Here are results for 38 molecules from PubChem BioAssay (Tox21).

Inconclusive results are not listed. More than one record can exist for a structure, and the calls need not agree. The source made the active and inactive calls. The call rests on the fitted dose curve; in most records, active means well fitted curve in the direction sought with a large enough effect in the repeat runs; inconclusive means weak or mixed curves; inactive means no such curve, though single readings can be large; an effect the other way counts as inactive or inconclusive.
On the % scale 0 is the no-effect control and ±100 the full control effect.

A short description of one test: qHTS RealTime-Glo MT Cell Viability Assay in HEK293 cells - 8 hour (AID 1224887). Further: nearly all actives have a fitted effect of over 50% in size. Further: potency means the concentration at half of the fitted maximal effect. On activity change, negative = cytotoxicity: top concentration of the series differs between compounds. The following applies: RealTime-Glo luminescence; series mostly up to 76.8 µM; activity change, negative = cytotoxicity: at the top concentration. In short, it runs like this: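 Luminescence, which tracks viable cell number through reduction of the prosubstrate to a NanoLuc substrate, was read over continuous 37 C culture. Cells (600/well) were premixed with reagent and rested 5 h before 23 nL of compound in DMSO was pinned.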
In general terms: qHTS replaces the single test concentration by a dilution series.
Consider `CCOc1ncc(F)c(=O)[nH]1`, for which the “activity change, negative = cytotoxicity” value is 3.67% [at 35.3 µM] (inactive).

Take `CC(O)Cn1cnc2c1c(=O)n(C)c(=O)n2C` (stereo unspecified): the “activity change, negative = cytotoxicity” value is 0.715% [at 35.3 µM] (inactive).

With `CCCCCCCC/C=C/C(=O)O`, the “activity change, negative = cytotoxicity” value is 6.59% [at 35.3 µM] (inactive).

On to `CCN(CC)CCOc1ccccc1C(=O)CCc1ccccc1`, for which the Potency is 10.7 µM (active).

With `Nc1ccn([C@H]2CS[C@@H](CO)O2)c(=O)n1`, the “activity change, negative = cytotoxicity” value is -2.83% (inactive).

Regarding `O=C(O)CCCc1c[nH]c2ccccc12`, the “activity change, negative = cytotoxicity” value was -5.75% (inactive).

For `CNc1c2c(nn1C)CCCC2`, the “activity change, negative = cytotoxicity” value is -7.47% [at 35.3 µM] (inactive).

Turning to `CCNc1nc(N)nc(Cl)n1`, the “activity change, negative = cytotoxicity” value was 10% (inactive).

For `CCCOC(=O)c1c(Cl)c(Cl)c(Cl)c(Cl)c1C(=O)OCCC`, the “activity change, negative = cytotoxicity” value was -12.3% (inactive).

For the molecule `CN=C(N)NC(=O)Nc1c(C)cccc1C`, the “activity change, negative = cytotoxicity” value is 17.6% [at 35.3 µM] (inactive).

In the case of `O=S(=O)(O)CO`, the “activity change, negative = cytotoxicity” value is 0.0955% (inactive).

Take `CC(=O)OC(C)C[N+](C)(C)C` (stereo unspecified): the “activity change, negative = cytotoxicity” value was -6.53% [at 35.3 µM] (inactive).

As for `CCC(CO)(CO)CO`, the “activity change, negative = cytotoxicity” value is 3.3% (inactive).

For the molecule `CSSc1ccoc1C`, the “activity change, negative = cytotoxicity” value is 1.19% (inactive).

Consider `O=CNNC=O`, for which the “activity change, negative = cytotoxicity” value was 5.58% (inactive).

For the molecule `CC(C)N=C=NC(C)C`, the “activity change, negative = cytotoxicity” value is 0.925% (inactive).

As to `CC(=O)N[C@@H](Cc1ccc(O)cc1)C(=O)O`, the “activity change, negative = cytotoxicity” value was 7.2% [at 35.3 µM] (inactive).

As for `CC(=O)Oc1cccc(O)c1`, the “activity change, negative = cytotoxicity” value was 6.64% [at 35.3 µM] (inactive).

Take `CC(C)(C(=O)c1cccnc1)c1cccnc1`: the “activity change, negative = cytotoxicity” value was 4.09% [at 35.3 µM] (inactive).

`C=CC(=O)NC(C)C`: the “activity change, negative = cytotoxicity” value is 4.58% (inactive).

Consider `COc1cc(OC)c2ccc(=O)oc2c1`, for which the “activity change, negative = cytotoxicity” value was -10.5% (inactive).

As for `CC(C)C1CCC(C(=O)N[C@H](Cc2ccccc2)C(=O)O)CC1` (stereo partly specified), the “activity change, negative = cytotoxicity” value was 2.54% [at 35.3 µM] (inactive).

`CC(C)(O)CCc1ccccc1`: the “activity change, negative = cytotoxicity” value was -13.7% (inactive).

For `Nc1nc(-c2ccc([N+](=O)[O-])cc2)cs1`, the “activity change, negative = cytotoxicity” value was -7.22% (inactive).

`Cc1cc(CCC(=O)OCCOCCOCCOC(=O)CCc2cc(C)c(O)c(C(C)(C)C)c2)cc(C(C)(C)C)c1O`: the Potency was 33.8 µM (active).

Consider `O=C(O)CCS`, for which the “activity change, negative = cytotoxicity” value was 9.8% (inactive).

In the case of `COc1ccc2nc(S(=O)Cc3ncc(C)c(OC)c3C)[nH]c2c1` (stereo unspecified), the Potency was 24.3 µM (active) and inactive.

Regarding `C[C@H](CS)C(=O)N1CCC[C@H]1C(=O)O`, the “activity change, negative = cytotoxicity” value was 12.7% [at 35.3 µM] (inactive).

For `Cc1ccc(Cl)cc1N`, the “activity change, negative = cytotoxicity” value is 3.05% (inactive).

For `CN1C(CSCC(F)(F)F)Nc2cc(Cl)c(S(N)(=O)=O)cc2S1(=O)=O` (stereo unspecified), the Potency is 19 µM (active).

In the case of `Cc1cc([N+](=O)[O-])ccc1N`, the “activity change, negative = cytotoxicity” value was -19.1% (inactive).

Consider `CC[C@H]1OC(=O)[C@H](C)[C@@H](O[C@H]2C[C@@](C)(OC)[C@@H](O)[C@H](C)O2)[C@H](C)[C@@H](O[C@@H]2O[C@H](C)C[C@H](N(C)C)[C@H]2O)[C@](C)(O)C[C@@H](C)CN(C)[C@H](C)[C@@H](O)[C@]1(C)O`, for which the “activity change, negative = cytotoxicity” value was 0.967% [at 35.3 µM] (inactive).

As to `CCCCCCCCCCCCCOC(=O)CCSCCC(=O)OCCCCCCCCCCCCC`, the activity change, negative = cytotoxicity is -5.3% [at 15.8 µM] (inactive).

Consider `CC(=O)NNC(C)=O`, for which the “activity change, negative = cytotoxicity” value is 0.518% (inactive).

With `CC[C@H]1OC(=O)[C@H](C)[C@@H](O[C@H]2C[C@@](C)(OC)[C@@H](O)[C@H](C)O2)[C@H](C)[C@@H](O[C@@H]2O[C@H](C)C[C@H](N(C)C)[C@H]2O)[C@](C)(O)C[C@@H](C)/C(=N\OCOCCOC)[C@H](C)[C@@H](O)[C@]1(C)O`, the “activity change, negative = cytotoxicity” value is -5.79% [at 35.3 µM] (inactive).

Regarding `CNC1CCCN(c2c(F)cc3c(=O)c(C(=O)O)cn(C4CC4)c3c2OC)C1` (stereo unspecified), the “activity change, negative = cytotoxicity” value was -6.76% [at 35.3 µM] (inactive).

Regarding `Cc1ccc(NC(=O)N(C)C)cc1NC(=O)N(C)C`, the “activity change, negative = cytotoxicity” value was 1.08% (inactive).

In the case of `CC[C@@H](CO)NCCN[C@@H](CC)CO`, the “activity change, negative = cytotoxicity” value is 4.01% [at 35.3 µM] (inactive).

A further test in a line: A CellTox Green Cytotoxicity Assay to monitor cytotoxicity in HEK293 cells - 16 hour (AID 1224888). Further: nearly all actives have a fitted effect of over 35% in size. Conditions: CellTox Green fluorescence; series mostly up to 76.8 µM; activity change: at the top concentration. In short, it runs like this:
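Fluorescence from a DNA-binding dye excluded by viable cells was measured repeatedly in the same HEK293 wells (600 cells/well) during continuous compound exposure at 37 C. Each assay gives one read point: 0, 8, 16, 24, 32 or 40 h.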
As for `CCOc1ncc(F)c(=O)[nH]1`, the “activity change” value is 0.928% [at 35.3 µM, stronger effect = higher value] (inactive).

Consider `CC(O)Cn1cnc2c1c(=O)n(C)c(=O)n2C` (stereo unspecified), for which the “activity change” value was 1.09% [at 35.3 µM, stronger effect = higher value] (inactive).

`CCCCCCCC/C=C/C(=O)O`: the “activity change” value is -2.61% [at 35.3 µM, stronger effect = higher value] (inactive).

As for `CCN(CC)CCOc1ccccc1C(=O)CCc1ccccc1`, the “activity change” value is 5.93% [at 35.3 µM, stronger effect = higher value] (inactive).

On to `Nc1ccn([C@H]2CS[C@@H](CO)O2)c(=O)n1`, for which the “activity change” value is 0.716% (inactive).

As to `O=C(O)CCCc1c[nH]c2ccccc12`, the “activity change” value was -1.09% (inactive).

For `CNc1c2c(nn1C)CCCC2`, the “activity change” value was -2.7% [at 35.3 µM, stronger effect = higher value] (inactive).

In the case of `CCNc1nc(N)nc(Cl)n1`, the “activity change” value is -2.72% (inactive).

With `CCCOC(=O)c1c(Cl)c(Cl)c(Cl)c(Cl)c1C(=O)OCCC`, the “activity change” value was 21.2% (inactive).

Turning to `CN=C(N)NC(=O)Nc1c(C)cccc1C`, the “activity change” value was 1.36% [at 35.3 µM, stronger effect = higher value] (inactive).

Consider `O=S(=O)(O)CO`, for which the “activity change” value is -13.7% (inactive).

Take `CC(=O)OC(C)C[N+](C)(C)C` (stereo unspecified): the “activity change” value is 1.1% [at 35.3 µM, stronger effect = higher value] (inactive).

As to `CCC(CO)(CO)CO`, the “activity change” value is -2.62% (inactive).

In the case of `CSSc1ccoc1C`, the “activity change” value was -10.8% (inactive).

For `O=CNNC=O`, the “activity change” value was 0.613% (inactive).

As to `CC(C)N=C=NC(C)C`, the “activity change” value is -20.6% (inactive).

As for `CC(=O)N[C@@H](Cc1ccc(O)cc1)C(=O)O`, the “activity change” value is -0.222% [at 35.3 µM, stronger effect = higher value] (inactive).

For the molecule `CC(=O)Oc1cccc(O)c1`, the “activity change” value was 14.6% [at 35.3 µM, stronger effect = higher value] (inactive).

Consider `CC(C)(C(=O)c1cccnc1)c1cccnc1`, for which the “activity change” value was -5.57% [at 35.3 µM, stronger effect = higher value] (inactive).

For the molecule `C=CC(=O)NC(C)C`, the “activity change” value is 1.25% (inactive).

Take `COc1cc(OC)c2ccc(=O)oc2c1`: the “activity change” value was -0.534% (inactive).

In the case of `CC(C)C1CCC(C(=O)N[C@H](Cc2ccccc2)C(=O)O)CC1` (stereo partly specified), the “activity change” value is -2.53% [at 35.3 µM, stronger effect = higher value] (inactive).

Consider `CC(C)(O)CCc1ccccc1`, for which the “activity change” value is 5.85% (inactive).

With `Nc1nc(-c2ccc([N+](=O)[O-])cc2)cs1`, the “activity change” value is -9.45% (inactive).

As for `Cc1cc(CCC(=O)OCCOCCOCCOC(=O)CCc2cc(C)c(O)c(C(C)(C)C)c2)cc(C(C)(C)C)c1O`, the “activity change” value is 0.314% (inactive).

Turning to `O=C(O)CCS`, the “activity change” value is -6.52% (inactive).

With `COc1ccc2nc(S(=O)Cc3ncc(C)c(OC)c3C)[nH]c2c1` (stereo unspecified), the Potency result was “inactive”.

With `C[C@H](CS)C(=O)N1CCC[C@H]1C(=O)O`, the “activity change” value is 2.32% [at 35.3 µM, stronger effect = higher value] (inactive).

`Cc1ccc(Cl)cc1N`: the “activity change” value is -2.56% (inactive).

For `CN1C(CSCC(F)(F)F)Nc2cc(Cl)c(S(N)(=O)=O)cc2S1(=O)=O` (stereo unspecified), the “activity change” value was -18.2% [at 35.3 µM, stronger effect = higher value] (inactive).

On to `Cc1cc([N+](=O)[O-])ccc1N`, for which the “activity change” value is -16.2% (inactive).

On to `CC[C@H]1OC(=O)[C@H](C)[C@@H](O[C@H]2C[C@@](C)(OC)[C@@H](O)[C@H](C)O2)[C@H](C)[C@@H](O[C@@H]2O[C@H](C)C[C@H](N(C)C)[C@H]2O)[C@](C)(O)C[C@@H](C)CN(C)[C@H](C)[C@@H](O)[C@]1(C)O`, for which the “activity change” value was -1.19% [at 35.3 µM, stronger effect = higher value] (inactive).

Turning to `CCCCCCCCCCCCCOC(=O)CCSCCC(=O)OCCCCCCCCCCCCC`, the activity change was 17.2% [at 15.8 µM, stronger effect = higher value] (inactive).

Take `CC(=O)NNC(C)=O`: the “activity change” value is -13.8% (inactive).

For the molecule `CC[C@H]1OC(=O)[C@H](C)[C@@H](O[C@H]2C[C@@](C)(OC)[C@@H](O)[C@H](C)O2)[C@H](C)[C@@H](O[C@@H]2O[C@H](C)C[C@H](N(C)C)[C@H]2O)[C@](C)(O)C[C@@H](C)/C(=N\OCOCCOC)[C@H](C)[C@@H](O)[C@]1(C)O`, the “activity change” value is -5.31% [at 35.3 µM, stronger effect = higher value] (inactive).

Regarding `CNC1CCCN(c2c(F)cc3c(=O)c(C(=O)O)cn(C4CC4)c3c2OC)C1` (stereo unspecified), the “activity change” value was -15.5% [at 35.3 µM, stronger effect = higher value] (inactive).

In the case of `Cc1ccc(NC(=O)N(C)C)cc1NC(=O)N(C)C`, the “activity change” value was 0.846% (inactive).

Turning to `CC[C@@H](CO)NCCN[C@@H](CC)CO`, the “activity change” value was -10% [at 35.3 µM, stronger effect = higher value] (inactive).
